The source of these data is PubChem BioAssay (EPA / NIEHS).

One may read the AC50 as the concentration at which the activity in the assay is half-maximal.

Active and inactive are the calls of the source. The calls were made as follows: active = hit-call score of the fitted dose curve at least 0.9, where 1 is the maximum; inactive = score below 0.9.

The assay can be described thus: APR_HepG2_CellCycleArrest_72hr: Apredica 72-hour HepG2 Assay for Cell Cycle Arrest (AID 2282914). The conditions noted are these: high-content imaging, actives raise or lower the signal. The protocol:
APR_HepG2_72hr is a cell-based, multiplexed-readout assay that uses HepG2, a human liver cell line, with measurements taken at 72 hours after chemical dosing in a 384-well plate.APR_HepG2_CellCycleArrest_72hr is one of 10 assay component(s) measured or calculated from the APR_HepG2_72hr assay. It is designed to make measurements of cell phenotype, a form of morphology reporter, as detected with fluorescence intensity signals by HCS Fluorescent Imaging technology.Data from the assay component APR_HepG2_CellCycleArrest_72hr was analyzed into 1 assay endpoint. This assay endpoint, APR_HepG2_CellCycleArrest_72hr, was analyzed with bidirectional fitting relative to DMSO as the negative control and baseline of activity. Using a type of morphology reporter, measures of all nuclear dna for gain or loss-of-signal activity can be used to understand the signaling at the pathway-level as they relate to the gene . Furthermore, this assay endpoint can be referred to as a primary readout, because this assay has produced multiple assay endpoints where this one serves a signaling function. To generalize the intended target to other relatable targets, this assay endpoint is annotated to the cell cycle intended target family, where the subfamily is arrest.
Cells were treated with dimethyl sulfoxide (DMSO) as a solvent control at a final concentration of 0.5% v/v or with compounds in DMSO with a resulting final DMSO concentration of 0.5% v/v. Compound treatment was done at concentrations of 0.39, 0.78, 1.56, 3.12, 6.24, 12.5, 25, 50, 100, and 200 uM in duplicate on each plate. Cells were treated with compounds for 1, 24, or 72 hr. Carbonyl […] m-chloro-phenylhydrazone (CCCP) and taxol were used as positive controls for mitochondrial function and cytoskeletal stability, respectively; DMSO served as the negative control for this experiment. Cells were fixed by the direct addition of 50 uL formaldehyde in Hank's Balanced Salt Solution (HBSS) to a final concentration of 3.7%. After incubation in the fixation medium for 30 min at room temperature (293-298 K), cells were rinsed twice with HBSS and treated with cell permeabilization buffer (16 uL of 0.5% Triton X-100) for 10 min at room temperature (293-298 K) before labeling. For mitochondrial membrane potential and mitochondrial measurements, pre-fixed cells were incubated with 50 uL of MitoTracker Red CMXRos (Invitrogen) at a concentration of 250 nM for 30 min before fixation. In the remaining cases, post-fixed cells were labeled by incubation with a multiplexed mixture of primary antibodies in HBSS for 60 min at room temperature (293-298 K) to detect immunoreactivity of c-Jun (1:500), phospho-histone H3 (1:100), phospho-histone H2A.x (1:200), p53 (1:400), alpha-tubulin (1:200) and Hoechst 33342 (2 ug/mL). Cells were labeled for multiplexed imaging on two separate plates: a) Hoechst 33342, MitoTracker Red, phospho-histone H3, and alpha-tubulin, and b) Hoechst 33342, phospho-histone H2A.x, and c-Jun. A final rinse with HBSS (50 uL) was performed before analysis. The primary and secondary antibodies for the proteins were phospho-histone H3 (rabbit anti-phospho-histone H3 and FITC-donkey anti-rabbit IgG), phospho-histone H2A.x (mouse anti-phospho-histone H2A.x and FITC-donkey anti-mouse IgG), c-Jun (rabbit anti-phospho-c-Jun and Cy3-donkey anti-rabbit IgG), p53 (sheep anti-p53 and Cy5-donkey anti-sheep IgG), alpha-tubulin (mouse anti-alpha-tubulin and Cy5-donkey anti-mouse IgG). These antibodies are available as the CellCiphr HepG2 assay kit (Millipore).Digital images of each well were captured using a Cellomics ArrayScan VTI (Thermo Scientific Cellomics) (0.8 NA objective, 0.63x optical coupler, and XF-93 filter set) at 20x magnification. The images were acquired using the autofocus feature of the ArrayScan instrument, which entails the following steps. First, the camera focuses on channel 1 (Hoechst 33342), where nuclei are identified. Second, a Z offset of 1 um is used for capturing mitochondria (MitoTracker Red). […]
On to `O=C(NO)C1(NS(=O)(=O)c2ccc(Oc3ccc(F)cc3)cc2)CCOCC1`, for which the result was inactive.

Consider `OC[C@H]1O[C@@](CO)(O[C@H]2O[C@H](CO)[C@@H](O)[C@H](O)[C@H]2O)[C@@H](O)[C@@H]1O`, for which the outcome was inactive.

As for `CNC(C)=O`, the outcome was inactive.

Turning to `OC(CCl)CCl`, the outcome was inactive.

On to `O=C(O)c1cccc(C[C@@H]2COc3ccc(OCc4nc5cc(F)ccc5s4)cc3[C@@H]2O)c1`, for which the AC50 was 64 µM (active).

`OCc1ccccc1`: the compound was classed as inactive.

As to `Cc1nc(-c2ccccn2)ncc1C(=O)Nn1cc(C)c2cc(F)ccc21`, the AC50 was 162 µM (active).

With `CCN(CC)C(=S)SSC(=S)N(CC)CC`, the AC50 is 3.04 µM (active).

For the compound `c1ccc(C(O[C@@H]2CCCN(CCc3ccc4c(c3)OCO4)C2)c2ccccc2)cc1`, the compound was classed as inactive.

`OCCNCCO`: the compound was classed as inactive.

Consider `O=C(O)[C@H](O)[C@@H](O)C(=O)O`, for which the compound was called inactive.

As for `COc1cc(C(C)C)c2c(c1)S(=O)(=O)N(COc1cc(=O)n3cccc(OCCN4CCCCC4)c3n1)C2=O`, the outcome was inactive.

With `CC1(C)C(=O)N(Cl)C(=O)N1Cl`, the compound was called inactive.

For `CCCCOC(=O)c1ccccc1`, the call was inactive.

Turning to `OCC(CO)(CO)CO`, the compound was classed as inactive.

In the case of `CCCCCCOC(=O)CC(CC(=O)OCCCCCC)(OC(=O)CCC)C(=O)OCCCCCC`, the compound was called inactive.

As to `CC(C)CC(C)O` (stereo not given), the outcome was inactive.

Regarding `CCOC(N)=O`, the compound was called inactive.

With `OCCOCCOCCO`, the compound was classed as inactive.

Regarding `NC(=O)N(O)[C@@H]1COc2cc(OCc3ccccc3)ccc21`, the result was inactive.

For the compound `CC[C@H](C)C(=O)O[C@H]1C[C@H](O)C=C2C=C[C@H](C)[C@H](CC[C@@H](O)C[C@@H](O)CC(=O)O)[C@H]21`, the result was inactive.

Turning to `CCOc1ccc2[nH]cc(C(=O)NCc3ccccc3)c(=O)c2n1`, the result was inactive.

With `Cc1ncc([C@@H](CCCCCCc2ccc3c(n2)NCCC3)CC(=O)O)cn1`, the call was inactive.

As for `CCCCCCCCCC`, the call was inactive.

With `CCn1nc(C)c2c1C(=O)NCC(c1ccc(O)cc1)=N2`, the result was inactive.

As for `NC(=O)NN=Cc1ccc([N+](=O)[O-])o1`, the AC50 is 56.7 µM (active).

Turning to `CC(C)CCCCCCOC(=O)C1CCCCC1C(=O)OCCCCCCC(C)C` (stereo not given), the compound was classed as inactive.

For the compound `CCCCCOC(C)=O`, the result was inactive.

Regarding `COCc1nnc(-c2ccc[n+]([O-])c2)n1-c1c(Cl)c(Cl)cc2[nH]c(=O)c(=O)[nH]c12`, the compound was called inactive.

Turning to `CCCCCCCCCCCCCCO`, the AC50 was 100 µM (active).

With `C[C@]12C=CC(=O)C=C1CC[C@H]1[C@@H]3C[C@@H](O)[C@](O)(C(=O)CO)[C@@]3(C)C[C@H](O)[C@@]12F`, the compound was classed as inactive.

Consider `c1ccc2ncccc2c1`, for which the compound was classed as inactive.

On to `Nc1ccn([C@@H]2O[C@H](CO)[C@@H](O)[C@@H]2O)c(=O)n1`, for which the AC50 was 0.0618 µM (active).

`CCCCCCCCN(C)C`: the compound was classed as inactive.

Regarding `C[C@@H](Oc1ccc(CNC(=O)c2cccnc2Oc2ccc3c(c2)OCO3)c(F)c1)C(=O)O`, the result was inactive.

Turning to `Cc1ccc(S(=O)(=O)NC(=O)NN2CCCCCC2)cc1`, the result was inactive.

As to `O=S(=O)(O)c1ccc(N=Nc2c(O)ccc3cc(S(=O)(=O)O)ccc23)cc1`, the call was inactive.

`COc1cc2c(c(OC)c1OC)-c1ccc(OC)c(=O)cc1[C@@H](NC(C)=O)CC2`: the AC50 was 0.0732 µM (active).

On to `OC(Cn1cncn1)(Cn1cncn1)c1ccc(F)cc1F`, for which the compound was called inactive.

Regarding `CCCC(CCC)C(=O)O`, the result was inactive.
